Drawing on PubChem BioAssay (EPA / NIEHS), this text covers outcome and AC50 for seven compounds.

The subject of test [1] is Sodium/Iodide Symporter (NIS), SLC5A5 (gene 6528). The experiment in a line: CPHEA_Stoker_NIS_Inhibition_RAIU: CPHEA's Radioactive Iodide Uptake (RAIU) Assay for Sodium/Iodide Symporter (NIS) Inhibition, Stoker and Laws Labs (AID 2283841). A digest of the protocol: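 hNIS-HEK293T-EPA cells incubated 2 h at room temperature with compound (0.001–100 uM, 0.5% DMSO) and 329 pM final 125I in HBSS/10 mM HEPES, pH 7.4. Intracellular 125I counted; normalised to DMSO maximal uptake, triplicate, three biological replicates.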

The nature of test [2]: CPHEA_Stoker_NIS_Cytotoxicity: Cytotoxicity Assessment for CPHEA's Radioactive Iodide Uptake (RAIU) Assay for Sodium/Iodide Symporter (NIS) Inhibition, Stoker and Laws Labs (AID 2283897). A digest of the protocol: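 hNIS-HEK293T-EPA cells, human NIS expressed in HEK293T, treated 2 h with chemicals (0.001–100 uM, 0.5% final DMSO). ATP content read by CellTiter-Glo luminescence; loss of signal analysed relative to DMSO.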

Test [3] has as its system frog Estrogen Receptor (ER), gene 398734. As to the kind of experiment: ATG_frER1_XSP2: Attagene TRANS-FACTORIAL Multi-Species (XSP2) HepG2 Assay for frog Estrogen Receptor (ER) (AID 2283821).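 Further: hits raise reporter mRNA above DMSO baseline so potency means agonist or activator.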 The method in brief: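 Gain-of-signal mRNA reporter assay, HepG2 human liver cells, 24 h dosing; transcripts read by fluorescent RT-PCR fragment analysis, DMSO as negative control.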

Test [4] in a line: ATG_M_32_XSP2: Attagene TRANS-FACTORIAL Multi-Species (XSP2) HepG2 Assay for M19 Transcription Factor (Internal Marker) (AID 2283826). The method in brief:
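An internal background marker among multiplexed transfected reporters in HepG2 liver cells was measured 24 h after dosing. Androgen receptor stimulation came from 3 nM 6-alpha-fluorotestosterone and 1.5 nM norgestrel.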

Test [5] addresses Estrogen receptor (Homo sapiens) (UniProt P03372). As to the kind of experiment: ATG_hERa_XSP2: Attagene TRANS-FACTORIAL Multi-Species (XSP2) HepG2 Assay for human Estrogen Receptor (ERa) (AID 2283827). The method in brief:
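Trans-activation of exogenous human ERa-Gal4 chimera read in HepG2 as reporter transcript after 24 h exposure; medium included 3 nM 6-alpha-fluorotestosterone and 1.5 nM norgestrel. Quantified by RT-PCR with capillary electrophoresis, positive-direction fitting against DMSO.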

Test [6] relates to frog Estrogen Receptor (ER2), gene 100174814. As to the kind of experiment: ATG_frER2_XSP2: Attagene TRANS-FACTORIAL Multi-Species (XSP2) HepG2 Assay for frog Estrogen Receptor (ER2) (AID 2283828). A digest of the protocol: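 Induction of reporter mRNA, baseline set by DMSO, is the endpoint. The panel was run in transfected HepG2 cells over 24 h, with 3 nM 6-alpha-fluorotestosterone and 1.5 nM norgestrel present to stimulate androgen receptor.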

The target in test [7] is Peroxisome proliferator-activated receptor gamma (Homo sapiens) (UniProt P37231). The experiment in a line: ATG_hPPARg_XSP2: Attagene TRANS-FACTORIAL Multi-Species (XSP2) HepG2 Assay for human Peroxisome Proliferator-activated Receptor gamma (PPARg) (AID 2283829).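 Further: actives raise reporter mRNA above DMSO so AC50 reflects PPARg activation.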 The method in brief:
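Human HepG2 cells carried transiently transfected Gal4 reporter units and were treated with chemical for 24 h alongside androgen-receptor stimulants (3 nM 6-alpha-fluorotestosterone, 1.5 nM norgestrel). Reporter transcripts were detected by RT-PCR with capillary electrophoresis, analysed in the positive direction against DMSO.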

In test [8] the target is mouse Peroxisome Proliferator-activated Receptor gamma (PPARg), Pparg (gene 19016) (UniProt P37238). The experiment in a line: ATG_mPPARg_XSP2: Attagene TRANS-FACTORIAL Multi-Species (XSP2) HepG2 Assay for mouse Peroxisome Proliferator-activated Receptor gamma (PPARg) (AID 2283830).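 Further: hits are gains in reporter mRNA above DMSO so AC50 marks activation.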 The method in brief: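 Multiplexed TRANS reporter readout: after 24 h chemical exposure of transfected HepG2 cells (with 3 nM 6-alpha-fluorotestosterone, 1.5 nM norgestrel present), RNA reverse-transcribed, amplified, 6-FAM-labelled and resolved by capillary electrophoresis; mouse PPARg-Gal4 induction scored against DMSO.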

Test [9] concerns the target zebrafish Thyroid Hormone Receptor alpha (TRa), thraa (gene 30670) (UniProt Q98867). As to the kind of experiment: ATG_zfTRa_XSP2: Attagene TRANS-FACTORIAL Multi-Species (XSP1) HepG2 Assay for zebrafish Thyroid Hormone Receptor alpha (TRa) (AID 2283832).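 Further: actives raise zebrafish TRa-Gal4 reporter transcript above DMSO baseline.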 A digest of the protocol: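 HepG2, transient MRTU transfection, exogenous NR-Gal4 chimeras; 24 h dosing; mRNA readout via RT-PCR/CE fluorescence; positive direction vs DMSO.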

Test [10] concerns zebrafish Peroxisome Proliferator-activated Receptor gamma (PPARg), gene 557037. As to the kind of experiment: ATG_zfPPARg_XSP2: Attagene TRANS-FACTORIAL Multi-Species (XSP2) HepG2 Assay for zebrafish Peroxisome Proliferator-activated Receptor gamma (PPARg) (AID 2283833).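 Further: actives increase reporter signal over DMSO so AC50 reflects activation.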 The method in brief: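 HepG2, transient MRTU transfection, 24 h compound; zfPPARg-GAL4 reporter mRNA by RT-PCR + capillary electrophoresis; gain-of-signal vs DMSO.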

In test [11] the test system is turtle Thyroid Hormone Receptor, alpha (TRa), gene 101949057. The experiment in a line: ATG_trTRa_XSP2: Attagene TRANS-FACTORIAL Multi-Species (XSP1) HepG2 Assay for turtle Thyroid Hormone Receptor, alpha (TRa) (AID 2283834).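 Further: hits raise reporter mRNA over the DMSO baseline so AC50 marks activators.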 A digest of the protocol: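 Multiplexed TRANS reporter assay; HepG2 carrying NR-Gal4 constructs treated 24 h. mRNA of the GAL4-UAS reporter quantified via labelled RT-PCR fragments on a genetic analyzer, vs DMSO negative control.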

Test [12] can be described thus: ATG_M_61_XSP2: Attagene TRANS-FACTORIAL Multi-Species (XSP2) HepG2 Assay for M61 Transcription Factor (Internal Marker) (AID 2283835; active means hit-call score of the fitted dose curve at least 0.9, where 1 is the maximum; inactive means score below 0.9;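 further: reporter mRNA of an internal background marker read by RT-PCR and capillary electrophoresis; active means a rise in signal above the DMSO baseline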). The method in brief:
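Signal was mRNA induction detected as fluorescence after RT-PCR and capillary electrophoresis, analysed in the gain direction with DMSO as baseline. HepG2 cells transiently carrying reporter constructs received chemicals for 24 h.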

The target in test [13] is zebrafish Thyroid Hormone Receptor beta (TRb), thrb (gene 30607) (UniProt Q9PVE4). As to the kind of experiment: ATG_zfTRb_XSP2: Attagene TRANS-FACTORIAL Multi-Species (XSP1) HepG2 Assay for zebrafish Thyroid Hormone Receptor beta (TRb) (AID 2283836). The method in brief: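 Transfect HepG2 with multiple reporter transcription units, dose chemical, incubate 24 h. Isolate RNA, reverse-transcribe, amplify and fluorescently label reporter sequences, digest with HpaI, then resolve by capillary electrophoresis. Positive direction fitted against DMSO.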

Test [14] deals with human Thyroid hormone Receptor alpha (TRa), THRA (gene 7067) (UniProt P10827). As to the kind of experiment: ATG_hTRa_XSP2: Attagene TRANS-FACTORIAL Multi-Species (XSP2) HepG2 Assay for human Thyroid hormone Receptor alpha (TRa) (AID 2283838). The method in brief: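 Reporter transcripts were read by RT-PCR with fluorescent primer extension, HpaI digestion and capillary electrophoresis. These came from HepG2 cells carrying multiplexed TRa-Gal4 TRANS constructs, harvested 24 hours after dosing. The medium also held 6-alpha-fluorotestosterone (3 nM) and norgestrel (1.5 nM), and increases were fitted against DMSO.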

Test [15] has as its target frog Thyroid hormone Receptor alpha (TRa), thra-a (gene 397942) (UniProt P15204). As to the kind of experiment: ATG_frTRa_XSP2: Attagene TRANS-FACTORIAL Multi-Species (XSP2) HepG2 Assay for frog Thyroid hormone Receptor alpha (TRa) (AID 2283839). A digest of the protocol: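 Chimeric frog TRα-GAL4 activity in human liver cells measures reporter transcript induction 24 h post-dose. Detection uses RT-PCR, HpaI-digested labelled products and fluorescence capillary electrophoresis; DMSO serves as negative control.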

In test [16] the target is human Thyroid hormone Receptor beta (TRb), THRB (gene 7068) (UniProt P10828). As to the kind of experiment: ATG_hTRb_XSP2: Attagene TRANS-FACTORIAL Multi-Species (XSP2) HepG2 Assay for human Thyroid hormone Receptor beta (TRb) (AID 2283840).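 Further: actives raise reporter mRNA so potency reflects agonist-like gain of signal.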 The method in brief: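 Gain-of-signal reporter transcription, referenced to DMSO, was measured in transiently transfected HepG2 after 24 h exposure; labeled RT-PCR products were resolved by capillary electrophoresis. Assay medium included 3 nM 6-alpha-fluorotestosterone and 1.5 nM norgestrel.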

Test [17] is described as follows: ATG_XTT_Cytotoxicity_XSP2: Cytotoxicity Assessment in the Attagene TRANS-FACTORIAL Multi-Species (XSP2) HepG2 Assay (AID 2283837). The method in brief:
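XTT-based cell number read-out in human HepG2 liver cells carrying transfected reporter units, measured 24 h after chemical dosing. Activity is signal loss versus DMSO baseline.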

Several values for one entry are separate records, joined by “and”; a condition that tells them apart may be missing. Identical values can stand only once. Results filed as inconclusive are left out. The source holds several records for some structures; these can differ, active in one and inactive in another. Activity calls are given as the source filed them. How the source made its calls, unless noted: active means hit-call score of the fitted dose curve at least 0.9, where 1 is the maximum; inconclusive means response in the unintended direction; inactive means score below 0.9.

Chain of Peroxisome proliferator-activated receptor gamma (Homo sapiens) (P37231 whole entry, looked up, the tested form may be a part): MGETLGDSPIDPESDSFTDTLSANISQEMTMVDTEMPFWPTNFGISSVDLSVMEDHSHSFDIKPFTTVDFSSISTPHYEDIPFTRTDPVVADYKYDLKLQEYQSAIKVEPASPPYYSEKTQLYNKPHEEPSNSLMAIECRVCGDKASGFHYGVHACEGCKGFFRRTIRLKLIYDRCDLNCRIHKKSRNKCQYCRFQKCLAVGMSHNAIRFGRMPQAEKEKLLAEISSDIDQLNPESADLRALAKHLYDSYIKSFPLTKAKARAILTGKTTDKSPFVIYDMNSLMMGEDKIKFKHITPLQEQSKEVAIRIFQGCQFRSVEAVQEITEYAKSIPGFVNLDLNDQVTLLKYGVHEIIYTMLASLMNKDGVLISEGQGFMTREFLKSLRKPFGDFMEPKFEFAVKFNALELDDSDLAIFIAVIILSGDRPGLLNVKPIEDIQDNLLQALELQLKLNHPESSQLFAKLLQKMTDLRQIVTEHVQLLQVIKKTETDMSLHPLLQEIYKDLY
Chain of mouse Peroxisome Proliferator-activated Receptor gamma (PPARg), Pparg (gene 19016) (P37238 whole entry, looked up, the tested form may be a part): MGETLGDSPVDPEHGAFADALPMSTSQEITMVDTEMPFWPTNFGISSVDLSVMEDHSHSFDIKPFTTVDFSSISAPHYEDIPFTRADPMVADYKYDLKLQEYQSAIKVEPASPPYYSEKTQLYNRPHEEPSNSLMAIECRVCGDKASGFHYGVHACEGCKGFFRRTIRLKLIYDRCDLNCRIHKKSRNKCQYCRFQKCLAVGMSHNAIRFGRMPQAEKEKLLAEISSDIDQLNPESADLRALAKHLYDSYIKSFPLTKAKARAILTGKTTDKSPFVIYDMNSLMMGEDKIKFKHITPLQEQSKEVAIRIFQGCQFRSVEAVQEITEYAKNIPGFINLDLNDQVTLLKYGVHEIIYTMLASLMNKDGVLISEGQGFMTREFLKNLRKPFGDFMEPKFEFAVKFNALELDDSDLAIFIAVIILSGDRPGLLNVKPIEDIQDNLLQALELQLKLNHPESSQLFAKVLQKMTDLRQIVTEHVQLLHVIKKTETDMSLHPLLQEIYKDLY
Chain of zebrafish Thyroid Hormone Receptor beta (TRb), thrb (gene 30607) (Q9PVE4 whole entry, looked up): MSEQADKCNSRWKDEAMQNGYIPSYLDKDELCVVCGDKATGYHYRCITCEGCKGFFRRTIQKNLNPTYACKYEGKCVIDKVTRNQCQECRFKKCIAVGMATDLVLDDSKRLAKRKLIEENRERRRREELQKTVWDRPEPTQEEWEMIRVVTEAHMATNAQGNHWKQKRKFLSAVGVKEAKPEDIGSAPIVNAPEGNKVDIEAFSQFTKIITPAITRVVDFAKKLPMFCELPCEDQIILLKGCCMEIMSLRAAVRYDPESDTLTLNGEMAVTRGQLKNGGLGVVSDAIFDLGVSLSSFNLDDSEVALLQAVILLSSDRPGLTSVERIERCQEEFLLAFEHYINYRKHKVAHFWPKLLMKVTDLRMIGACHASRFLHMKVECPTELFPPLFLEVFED
Chain of Estrogen receptor (Homo sapiens) (P03372 whole entry, looked up, the tested form may be a part): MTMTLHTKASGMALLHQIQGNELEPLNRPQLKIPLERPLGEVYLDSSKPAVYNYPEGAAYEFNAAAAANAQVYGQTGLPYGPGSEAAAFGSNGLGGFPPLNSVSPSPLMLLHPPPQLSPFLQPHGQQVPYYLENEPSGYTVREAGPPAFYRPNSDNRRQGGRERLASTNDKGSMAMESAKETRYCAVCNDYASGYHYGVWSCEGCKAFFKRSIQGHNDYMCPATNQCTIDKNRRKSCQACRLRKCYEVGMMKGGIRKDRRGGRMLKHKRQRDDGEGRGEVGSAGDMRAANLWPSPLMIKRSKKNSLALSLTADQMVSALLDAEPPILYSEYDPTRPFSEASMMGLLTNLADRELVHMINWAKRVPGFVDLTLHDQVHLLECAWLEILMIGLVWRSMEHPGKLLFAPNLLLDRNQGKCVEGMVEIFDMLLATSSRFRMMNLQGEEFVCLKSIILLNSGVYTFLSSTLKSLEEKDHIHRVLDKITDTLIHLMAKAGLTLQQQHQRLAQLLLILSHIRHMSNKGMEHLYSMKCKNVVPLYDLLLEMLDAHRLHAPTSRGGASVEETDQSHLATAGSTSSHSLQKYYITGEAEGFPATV
Chain of frog Thyroid hormone Receptor alpha (TRa), thra-a (gene 397942) (P15204 whole entry, looked up, the tested form may be a part): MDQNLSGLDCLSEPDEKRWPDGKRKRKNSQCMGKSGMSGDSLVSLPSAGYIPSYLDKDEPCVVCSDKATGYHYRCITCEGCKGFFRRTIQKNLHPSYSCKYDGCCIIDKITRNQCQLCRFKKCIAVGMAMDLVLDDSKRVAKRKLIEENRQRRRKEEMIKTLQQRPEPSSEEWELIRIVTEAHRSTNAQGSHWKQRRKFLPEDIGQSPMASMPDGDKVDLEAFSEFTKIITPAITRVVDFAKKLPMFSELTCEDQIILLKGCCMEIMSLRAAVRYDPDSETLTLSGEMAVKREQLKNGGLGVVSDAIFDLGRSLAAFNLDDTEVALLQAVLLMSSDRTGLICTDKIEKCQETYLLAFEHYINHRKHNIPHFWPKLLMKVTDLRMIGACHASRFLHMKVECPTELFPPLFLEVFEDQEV
Chain of human Thyroid hormone Receptor beta (TRb), THRB (gene 7068) (P10828 whole entry, looked up): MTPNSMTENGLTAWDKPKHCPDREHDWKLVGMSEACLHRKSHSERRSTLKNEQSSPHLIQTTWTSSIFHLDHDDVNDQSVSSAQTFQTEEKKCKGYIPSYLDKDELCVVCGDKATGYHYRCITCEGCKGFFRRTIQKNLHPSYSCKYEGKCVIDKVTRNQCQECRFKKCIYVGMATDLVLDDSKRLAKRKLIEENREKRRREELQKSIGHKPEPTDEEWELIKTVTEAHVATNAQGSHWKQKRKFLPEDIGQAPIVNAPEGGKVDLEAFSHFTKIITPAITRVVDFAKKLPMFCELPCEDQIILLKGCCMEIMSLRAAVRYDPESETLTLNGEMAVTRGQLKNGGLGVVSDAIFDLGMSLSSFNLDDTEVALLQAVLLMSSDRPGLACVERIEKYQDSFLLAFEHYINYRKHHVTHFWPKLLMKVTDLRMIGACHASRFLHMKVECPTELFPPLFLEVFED
Chain of human Thyroid hormone Receptor alpha (TRa), THRA (gene 7067) (P10827 whole entry, looked up, the tested form may be a part): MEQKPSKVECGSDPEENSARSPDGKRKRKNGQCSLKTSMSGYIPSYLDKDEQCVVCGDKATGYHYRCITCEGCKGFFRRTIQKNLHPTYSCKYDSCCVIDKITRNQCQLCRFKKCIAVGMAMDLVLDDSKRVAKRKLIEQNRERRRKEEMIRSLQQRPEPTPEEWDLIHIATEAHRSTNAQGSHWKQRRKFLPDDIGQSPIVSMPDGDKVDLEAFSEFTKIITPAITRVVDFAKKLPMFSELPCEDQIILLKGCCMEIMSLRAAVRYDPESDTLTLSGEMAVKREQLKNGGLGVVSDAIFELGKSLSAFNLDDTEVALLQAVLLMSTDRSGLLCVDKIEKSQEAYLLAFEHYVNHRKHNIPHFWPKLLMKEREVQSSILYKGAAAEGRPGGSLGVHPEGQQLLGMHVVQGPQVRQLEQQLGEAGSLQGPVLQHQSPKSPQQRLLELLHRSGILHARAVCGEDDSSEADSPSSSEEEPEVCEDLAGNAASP
Chain of zebrafish Thyroid Hormone Receptor alpha (TRa), thraa (gene 30670) (Q98867 whole entry, looked up, the tested form may be a part): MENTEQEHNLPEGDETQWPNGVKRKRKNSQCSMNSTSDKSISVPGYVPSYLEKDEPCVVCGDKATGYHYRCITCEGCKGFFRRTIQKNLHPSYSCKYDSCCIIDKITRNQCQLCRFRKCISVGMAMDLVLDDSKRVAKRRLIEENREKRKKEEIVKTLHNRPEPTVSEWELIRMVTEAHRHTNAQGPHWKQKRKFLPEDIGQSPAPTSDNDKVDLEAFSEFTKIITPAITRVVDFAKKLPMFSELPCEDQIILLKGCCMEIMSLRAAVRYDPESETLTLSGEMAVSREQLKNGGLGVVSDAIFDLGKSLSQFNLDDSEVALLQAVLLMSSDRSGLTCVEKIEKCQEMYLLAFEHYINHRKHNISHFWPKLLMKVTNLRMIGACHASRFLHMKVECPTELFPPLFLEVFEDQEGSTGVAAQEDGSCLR

As to `CCCCC(O)(Cn1cncn1)c1ccc(Cl)cc1Cl` (configuration not stated), the result in test [1] and in test [2] was inactive.

The term AC50 denotes the concentration giving half of the maximal activity seen. As for `COc1ccc(-c2ccccc2)cc1NNC(=O)OC(C)C`, the concentration at half-maximal activity (AC50) in test [1] is 50 µM (active). In addition, the outcome in [2] was inactive.

Consider `CC1(C)C(C=C(Cl)Cl)C1C(=O)OC(C#N)c1cccc(Oc2ccccc2)c1` (configuration not stated), for which the AC50 in test [3] is 21.1 µM (active); in [5], 17.5 µM (active); in [6] it was 63.6 µM (active); in [7] it was 14.2 µM (active); in [8], 27.8 µM (active); in test [10], 12.6 µM (active). The compound was called inactive in test [4], in test [9], in test [11], in test [12], in test [13] and in [14]. In addition, the compound was classed as inactive in test [15], in [16], in test [1] and in test [2].

For `O=C(Nc1ccccc1-c1ccc(Cl)cc1)c1cccnc1Cl`, the result in test [1] and in test [2] was inactive.

As to `Nc1c(Cl)c(Cl)nc(C(=O)O)c1Cl`, the outcome in test [1] and in test [2] was inactive.

For the compound `CCCCOCN(C(=O)CCl)c1c(CC)cccc1CC`, the result in [1] and in test [2] was inactive.

For the compound `COP(=S)(OC)SCn1nnc2ccccc2c1=O`, the AC50 is 29.1 µM (active) and 5.67 µM (active) in [3]; 24.7 µM (active) in [5]; 93.7 µM (active) and 23.2 µM (active) in test [7]; 51.6 µM (active) and 32.6 µM (active) in test [8]. Also, the call in test [5], in test [6], in test [10], in [11], in [12] and in test [13] was inactive. For the same compound, the result in test [17], in test [14], in test [15], in test [16], in [1] and in test [2] was inactive.
